# The campaign covered roughly 1,400 compounds. About 380 (27%) were called active.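 Rule for the calls: active = mean inhibition above 50% across duplicate retests at 10 µM; inactive = the rest.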 This is one part of the list.
# Experiment: inhibition of NALP1/ASC/caspase-1 reporter signal in yeast, confirmation, NALP1 inhibitor project, S. cerevisiae, luminescence, single concentration (AID 488841);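 note: plate controls were DMSO in galactose medium for no effect and cells in plain SD medium for full effect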
# Details: S. cerevisiae NALP1/ASC/Caspase-1 reporter, beta-gal luminescence; at 10 µM; hits give high values
row,Compound,inhibition
1,Cc1ccc2sc(N(CCCN(C)C)C(=O)CCS(=O)(=O)c3ccccc3)nc2c1C,88.8% (active)
2,CCC(C)NCCOc1cccc(Br)c1 (centres undefined),26.1% (inactive)
3,C=CCSc1nsc(NC(=O)Nc2ccc(F)cc2)n1,97.7% (active)
4,Cc1cc(C)c(S(=O)(=O)Nc2cc(SCC(=O)O)c(O)c3ccccc23)cc1C,22.2% (inactive)
5,COc1ccc2nc3oc(C(=O)Nc4ccc(OC)c(OC)c4)cc3cc2c1,23.6% (inactive)
6,O=[N+]([O-])c1ccc(N2CCCCC2)cc1,32.1% (inactive)
7,Nc1c(Cl)ncnc1N/N=C/c1ccccn1,71.3% (active)
8,O=C(c1cc(-c2ccc(O)cc2)on1)N1CCc2ccccc2C1,56.5% (active)
9,CC1CCCN(CCOCCOc2ccc(Br)cc2Cl)C1 (centres undefined),42% (inactive)
10,CC1(C)CCSC(/C=C/c2ccccc2)=N1,84% (active)
11,O=S(=O)(CC(CN1CCCCC1)N1CCCCC1)c1ccc2ccccc2c1 (centres undefined),39.3% (inactive)
12,CC(/C=N/NC(=O)CCn1nnc2ccccc21)=C\c1ccccc1,38.2% (inactive)
13,O=C(O)c1ccc2c(c1)N(Cc1cccc(F)c1)C(=O)CS2,19% (inactive)
14,CSC1=N/C(=C\c2cccnc2)C(=O)N1c1ccccc1,30.7% (inactive)
15,Clc1ccc2oc3c(Cl)ncnc3c2c1,23.1% (inactive)
16,Cc1c(Cl)c([N+](=O)[O-])nn1Cc1ccc(C(=O)N/N=C\c2ccccn2)o1,28.8% (inactive)
17,C=C1SC(Nc2c(C)cccc2C)=NC12CCCCC2,29.4% (inactive)
18,CCSc1nnc(-c2cnn(-c3ccccc3)c2-n2cccc2)n1C,26.1% (inactive)
19,COc1ccc(C2SCC(=O)N2CCCN(C)C)cc1 (centres undefined),35% (inactive)
20,O=C(Nc1ccc2c(c1)Cc1ccccc1-2)c1ccncc1,64.8% (active)
21,Nc1ccc2c(c1)C/C(=C/c1ccco1)C2=O,18.6% (inactive)
22,Clc1ccc(C2=NNC(=NCc3ccc4c(c3)OCO4)SC2)cc1,27.9% (inactive)
23,CC(NC(=O)Nn1cnnc1)(C(F)(F)F)C(F)(F)F,9.3% (inactive)
24,Clc1ccc(SCCCCN2CCOCC2)cc1,33% (inactive)
25,COc1ccc(C)cc1NC(=O)c1ccc(CN2CCN(c3ccccc3)CC2)cc1,47.2% (inactive)

row,Compound,inhibition
1,CCCSc1ccc2nc(-c3ccccc3)cn2c1,75.4% (active)
2,Cc1cccc(N=C2NC(=O)/C(=C\c3cccs3)S2)c1,44% (inactive)
3,CC(C)(C)c1cc2cccnc2n1Cc1cccc(Cl)c1,35.9% (inactive)
4,Brc1ccc2c(c1)OCCOCCOc1cc(Br)ccc1OCCOCCOCCO2,59.6% (active)
5,CCCCCCCCCCOC(=O)Cn1c(COc2ccc(Cl)cc2)[n+](C)c2ccccc21,34% (inactive)
6,Cc1onc(-c2ccccc2Cl)c1C(=O)N1C=CC(C(F)(F)F)=NCC1,65.7% (active)
7,Cc1ccc(-n2c(Cl)c(Cl)nc(Cl)c2=O)cc1,100% (active)
8,CC(C)Oc1ccc(OCCNC2CCCC2)cc1,35.8% (inactive)
9,COc1ccc(OC)c(S(=O)(=O)Nc2ccc(O)c3ccccc23)c1,32.9% (inactive)
10,COc1cccc(CNc2ccc3c(c2)CCC3)c1,34.2% (inactive)
11,O=[N+]([O-])c1ccc(-c2ccn[nH]2)o1,39% (inactive)
12,O=C(O)CC(Cn1cnnn1)c1ccccc1 (centres undefined),25.9% (inactive)
13,COc1cc(/C=N/n2cnnc2)ccc1OCc1ccc(C)cc1,50.9% (active)
14,CCOC(=O)C1CCN(C(=O)c2cc3cc4cc(OC)ccc4nc3o2)CC1,45.9% (inactive)
15,O=C(Nc1ccc(Cl)cc1)C1=Cc2ccccc2OC1,48.8% (inactive)
16,Oc1c(Cl)cc(Cl)c2c1NCCC2,41.9% (inactive)
17,CCN1/C(=C/c2ccc3ccc(C)cc3[n+]2CC)Sc2ccccc21,21.4% (inactive)
18,COc1ccccc1-c1nnc2sc(COc3ccc(Cl)cc3)nn12,49.2% (inactive)
19,Cc1ccc(Cn2nnnc2CN2CCC(c3nc4ccc(Cl)cc4[nH]3)CC2)cc1,34.2% (inactive)
20,COc1ccc(C)cc1NC(=O)c1ccc(OC(F)F)cc1,59.4% (active)
21,COC(=O)c1ccc(NC(=O)C(=O)N2CCCC2)cc1,45.1% (inactive)
22,Cc1ccc(OCCCCN(C)Cc2ccccc2)c(Br)c1,61.5% (active)
23,COc1ccc(C(=O)NCc2ccccc2)cc1S(=O)(=O)N1CCCc2ccccc21,32.7% (inactive)
24,Cc1cc(C)cc(N2C(=O)CC(Sc3ncn[nH]3)C2=O)c1 (centres undefined),62.3% (active)
